Measurements as given in PubChem BioAssay AID2380 (Sanford-Burnham Center for Chemical Genomics, 2010).
Hit rate of the full screen: of about 330,000 compounds, about 960 (0.29%) were called active.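 How the source made its calls: active means compounds whose signal lies at least 3.5 SD above the mean of all wells on their plate; inactive means the rest.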 What follows is part of a selection rich in actives, with near analogues and random picks from the rest.

Experiment: small molecules increasing insulinoma cell replication – ATP luminescence, uHTS, primary screen (AID 2380);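 further: 0% = DMSO-treated cells in low-serum medium and 100% = 10% serum control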
Details: MIN6 cells proliferation, ATPlite luminescence, 48 h; at 10 µM; stronger effect = higher value; 100% = growth in 10% serum; cells starved in 0.2% serum

SMILES | proliferation
CCOc1ccc(NC(=O)Nc2cc(C)ccc2OC)cc1 | -2.89% (inactive)
COc1cc2cc(CN(CCN3CCCC3)C(=O)Nc3ccccc3Cl)c(=O)[nH]c2cc1OC | -1.42% (inactive)
CCOC(=O)C1=C(CC)OC(N)=C(C#N)C1c1ccc(F)cc1F (configuration not stated) | 9.9% (active)
CCOc1ccccc1NC(=O)Nc1cc(OC)ccc1OC | 7.28% (active)
COc1ccc(N2CCN(C(CNS(=O)(=O)c3ccc(C)cc3)c3ccccc3)CC2)cc1 (configuration not stated) | -4.55% (inactive)
COc1ccc(CN2CCNC(=O)C2CC(=O)NCc2cn[nH]c2-c2ccccc2)c(F)c1 (configuration not stated) | 0.21% (inactive)
Cc1ccc(S(=O)(=O)NCCC(=O)OCC(=O)N(C)c2ccccc2)cc1 | 1.89% (inactive)
CC(C)Cc1oc(C(=O)O)cc1CN | -3.33% (inactive)
Cc1ccc(O)c(NC(=O)c2cc(-c3ccco3)on2)c1 | -1.09% (inactive)
O=c1[nH][nH]c(C(F)(F)F)c1C=NCc1ccccc1Cl | -0.46% (inactive)
COc1ccc(CCn2c(=N)c(C(=O)NCC3CCCO3)cc3c(=O)n4cccc(C)c4nc32)cc1OC (configuration not stated) | -3.69% (inactive)
O=C(OCCN1CCOCC1)C1(c2ccccc2)CCCCC1 | 5.6% (inactive)
NC(=O)c1nsc(C(=O)N(CCCN2CCOCC2)C(C(=O)NC2CCCCC2)c2ccc(Cl)cc2)c1N (configuration not stated) | 0% (inactive)
O=C(Nn1c(-c2ccc(Cl)cc2)nc2ccccc2c1=O)c1cccnc1Cl | -0.79% (inactive)
COc1ccc(N(CC(=O)N2CCOCC2)S(=O)(=O)c2ccccc2)cc1Cl | -0.37% (inactive)
Cc1ccc(C(=O)NC(=S)Nc2ccc(N3CCOCC3)cc2)cc1 | -3.24% (inactive)
CCOC(=O)c1c(N=CN(C)C)c(C#N)c2n1CCCC2 | 5.05% (inactive)
COc1ccc(S(=O)(=O)N2CCC(C(=O)NCc3ccco3)CC2)cc1C | -0.27% (inactive)
CC(=O)CC[C@@H](C)O[C@@H]1OC(C)[C@H](O)CC1O (some centres not stated) | -5.25% (inactive)

SMILES | proliferation
N#Cc1cccc(CN2CCC(=O)N([C@H](CO)c3ccccc3)CC2)c1 | 14.7% (active)
COC(=O)c1ccc(CN2CCN(CCCc3ccccc3)C(CCO)C2)cc1 (configuration not stated) | -3.99% (inactive)
CCOC(=O)C1=C(C)OC(N)=C(C#N)C1c1cncc(-c2ccc(F)cc2)c1 (configuration not stated) | -3.32% (inactive)
CN1CCN(C2Cc3ccc(Cl)cc3Sc3ccc(F)cc32)CC1 (configuration not stated) | -4.32% (inactive)
O=[N+]([O-])c1ccc2c(c1)C(N1CCOCC1)/C(=C/C1(O)CCCCC1)O2 (configuration not stated) | -1.4% (inactive)
CCOC(=O)N1CCN(C(=O)c2cn(C)c3ccc(S(=O)(=O)N4CCCC4)cc3c2=O)CC1 | -0.22% (inactive)
CCCC(NCC(=O)Nc1ccccc1C(=O)NC1CC1)c1ccccc1 (configuration not stated) | -0.98% (inactive)
CC(C)C(=O)Nc1c2c(nn1-c1ccccc1)CSC2 | 0.9% (inactive)
CC(N)C12CC3CC(CC(O)(C3)C1)C2 (configuration not stated) | -0.37% (inactive)
COc1ccccc1C(=O)N1CCN=C1SCc1cccnc1 | 0.39% (inactive)
Cn1nc(-c2ccccc2)c2cc([N+](=O)[O-])ccc21 | 8.71% (active)
N#CCc1ccc(NC(=O)c2ccccc2C(=O)Nc2ccc(CC#N)cc2)cc1 | -4.24% (inactive)
CCOC(=O)C1(Cc2ccccc2C)CCCN(C(=O)CCc2c(C)noc2C)C1 (configuration not stated) | 0.64% (inactive)
CC(NC(=O)C1CCCN(S(=O)(=O)c2ccc(-n3cnnn3)cc2)C1)c1ccc(F)cc1 (configuration not stated) | -0.52% (inactive)
COc1cc(/C=C/CO)cc(OC)c1O[C@@H]1O[C@H](CO)[C@@H](O)[C@H](O)[C@H]1O | -0.51% (inactive)
COc1cc2c(cc1OC)C(C(=O)NCc1ccco1)C1c3ccccc3CCN1C2=O (configuration not stated) | 9.44% (active)
COc1ccc2c(c1)C(=C(C#N)C#N)C(=O)N2CCc1ccccc1 | -3.84% (inactive)
O=C(Nc1cccn(Cc2c(Cl)cccc2Cl)c1=O)c1ccc(Cl)cc1 | 0.88% (inactive)
Cc1ccc(S(=O)(=O)N2CCCCC2)cc1C(=O)N1CCN(CCO)CC1 | 12.6% (active)

SMILES | proliferation
CC(=O)c1ccc(S(=O)(=O)NCc2nnnn2-c2ccccc2)cc1 | 11.8% (active)
Cn1cc(CN2CCC(C(O)CCc3ccccc3)CC2)c(-c2ccccc2F)n1 (configuration not stated) | 11.8% (active)
COc1cccc(CNC(=O)CCC2CCCN(C(=O)c3ccc(F)c(Cl)c3)C2)c1 (configuration not stated) | -1.84% (inactive)
CCCCn1c(N)c(N(CC)C(=O)c2ccc(N(C)S(=O)(=O)c3ccc(C)cc3)cc2)c(=O)[nH]c1=O | -0.39% (inactive)
CN(Cc1ccc2nsnc2c1)Cc1nc(Cc2cccc(F)c2)no1 | -1.6% (inactive)
COc1ccc(/C=C2\CCCC3C2=NN(C(=O)c2scnc2C)C3c2ccc(OC)cc2)cc1 (configuration not stated) | -5.85% (inactive)
CSc1cccc(NC(=O)CN2C(=O)COc3ccc(S(=O)(=O)N4CCOCC4)cc32)c1 | -3.64% (inactive)
C=CCOC(=O)C1=C(C)OC(N)=C(C#N)C1c1ccc(F)cc1 (configuration not stated) | -0.46% (inactive)
COc1ccc(CNC(=O)C(C)n2nc(C)c3c(C)n(-c4ccccc4)nc3c2=O)c(OC)c1 (configuration not stated) | 0.39% (inactive)
NS(=O)(=O)c1ccc(-c2ccc(/C=C3\SC(=O)NC3=O)o2)cc1 | 2.43% (inactive)
C[n+]1cc(-c2ccccc2)oc1-c1ccccc1 | -1.56% (inactive)
Cc1cc(NC(=O)c2ccco2)c(=O)n(Cc2c(F)cccc2Cl)c1 | 6.29% (active)
Cc1nn(CC(=O)Nc2ccc(N(C)C)cc2)c(C)c1[N+](=O)[O-] | 3.2% (inactive)
CC1=NN(C(=O)CCCc2ccccc2)C(O)(C(F)(F)F)C1 (configuration not stated) | -1.71% (inactive)
CC1(C)C2CC=C(/C=N/NC(=O)c3ccc(Cl)cc3)C1C2 (configuration not stated) | -2.07% (inactive)
COc1ccc(-c2nnn(Cc3nc(N)nc(N4CCCCC4)n3)n2)cc1 | 8.76% (active)
COCCN(C(=O)CCC(=O)Nc1nccs1)C(C(=O)NC(C)(C)C)c1ccc(Cl)cc1 (configuration not stated) | 5.62% (inactive)
O=S(=O)(NCc1ccc(Cl)cc1Cl)c1cccs1 | -2.31% (inactive)
Cc1cccc2c1-c1sc(C(=O)NCCCN3CCc4ccccc4C3)cc1CO2 | -7.36% (inactive)
